PubChem BioAssay AID1159580 (chemical genetic matrix, 2015)
Out of some 5,500 compounds screened, about 2,000 (36%) were called active. About 18% were inconclusive and are not listed. Rule as the data show it: active = normalized growth mostly below about 0.91 (no sharp cut-off); inconclusive = no clear call, values can overlap the other calls; inactive = mostly above about 0.92. The list shows a part of the results.

Assay: chemical genetic growth profiling, strain panel (AID 1159580);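 also: tested at 20 µM; growth read once vehicle control cultures reached saturation at 30 °C; 1 = growth at the plate median or of vehicle wells; lower values mean less growth of the strain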
Conditions: growth OD

Measured: normalized growth

OC[C@@H]1CCCN2CCCC[C@H]12
inactive: S. cerevisiae deletion strains, locus YJR066W, strain TOR1, active compounds read low 0.967 | S. cerevisiae deletion strains, locus YJR075W, strain HOC1, active compounds read low 1.02 | S. cerevisiae deletion strains, locus YKL009W, strain mrt4, active compounds read low 1.02 | S. cerevisiae deletion strains, locus YKL068W, active compounds read low 1.01 | S. cerevisiae deletion strains, locus YKL085W, strain MDH1 (second series), active compounds read low 1 | S. cerevisiae deletion strains, locus YKL085W, strain MDH1, active compounds read low 1 | S. cerevisiae deletion strains, locus YKL160W, strain elf1, active compounds read low 1.02 | S. cerevisiae deletion strains, locus YKR001C, strain vps1, active compounds read low 1.01 | S. cerevisiae deletion strains, locus YKR026C, strain gcn3, active compounds read low 1.06 | S. cerevisiae deletion strains, locus YKR091W, strain srl3, active compounds read low 1.02 | S. cerevisiae deletion strains, locus YLL001W, strain dnm1, active compounds read low 0.995 | S. cerevisiae deletion strains, locus YLL026W, active compounds read low 1.03 | S. cerevisiae deletion strains, locus YLL041C, strain sdh2, active compounds read low 1.01 | S. cerevisiae deletion strains, locus YLR027C, strain aat2, active compounds read low 1.02 | S. cerevisiae deletion strains, locus YLR039C, strain RIC1, active compounds read low 1.02 | S. cerevisiae deletion strains, locus YLR058C, strain SHM2, active compounds read low 1.01 | S. cerevisiae deletion strains, locus YLR102C, strain apc9, active compounds read low 1.01 | S. cerevisiae deletion strains, locus YLR113W, strain HOG1, active compounds read low 1.01 | S. cerevisiae deletion strains, locus YLR221C, strain rsa3, active compounds read low 1.02 | S. cerevisiae deletion strains, locus YLR258W, strain gsy2, active compounds read low 1.04 | S. cerevisiae deletion strains, locus YLR262C, strain YPT6 (second series), active compounds read low 1.04 | S. cerevisiae deletion strains, locus YLR262C, strain YPT6, active compounds read low 1.06 | S. cerevisiae deletion strains, locus YLR268W, strain sec22, active compounds read low 1.03 | S. cerevisiae deletion strains, locus YLR320W, strain mms22, active compounds read low 0.99 | S. cerevisiae deletion strains, locus YLR330W, strain CHS5, active compounds read low 0.98 | S. cerevisiae deletion strains, locus YLR342W, strain FKS1 (second series), active compounds read low 0.977 | S. cerevisiae deletion strains, locus YLR342W, strain FKS1, active compounds read low 1.03 | S. cerevisiae deletion strains, locus YLR357W, strain rsc2, active compounds read low 1.02 | S. cerevisiae deletion strains, locus YLR370C, strain arc18, active compounds read low 1.03 | S. cerevisiae deletion strains, locus YLR371W, strain rom2, active compounds read low 1.01 | S. cerevisiae deletion strains, locus YLR384C, strain iki3, active compounds read low 1.03 | S. cerevisiae deletion strains, locus YLR418C, strain cdc73, active compounds read low 1.03 | S. cerevisiae deletion strains, locus YML016C, strain PPZ1, active compounds read low 1 | S. cerevisiae deletion strains, locus YML032C, strain rad52, active compounds read low 0.995 | S. cerevisiae deletion strains, locus YML120C, strain ndi1, active compounds read low 1.03 | S. cerevisiae deletion strains, locus YML124C, strain tub3, active compounds read low 1 | S. cerevisiae deletion strains, locus YMR058W, strain fet3, active compounds read low 1.03 | S. cerevisiae deletion strains, locus YMR078C, strain ctf18, active compounds read low 1.01 | S. cerevisiae deletion strains, locus YMR125W, strain sto1, active compounds read low 1.05 | S. cerevisiae deletion strains, locus YMR129W, active compounds read low 1.04 | S. cerevisiae deletion strains, locus YMR205C, strain PFK2, active compounds read low 1.01 | S. cerevisiae deletion strains, locus YMR223W, strain ubp8, active compounds read low 1 | S. cerevisiae deletion strains, locus YMR231W, strain pep5, active compounds read low 1.04 | S. cerevisiae deletion strains, locus YMR263W, strain SAP30, active compounds read low 0.999 | S. cerevisiae deletion strains, locus YMR307W, strain GAS1, active compounds read low 1 | S. cerevisiae deletion strains, locus YNL067W, strain RPL9B, active compounds read low 1 | S. cerevisiae deletion strains, locus YNL071W, strain lat1, active compounds read low 1.03 | S. cerevisiae deletion strains, locus YNL183C, strain NPR1, active compounds read low 0.964 | S. cerevisiae deletion strains, locus YNL209W, strain ssb2, active compounds read low 1.02 | S. cerevisiae deletion strains, locus YNL233W, strain BNI4, active compounds read low 1.01 | S. cerevisiae deletion strains, locus YNL248C, strain rpa49, active compounds read low 1.03 | S. cerevisiae deletion strains, locus YNL250W, strain rad50, active compounds read low 1.03 | S. cerevisiae deletion strains, locus YNL271C, strain bni1, active compounds read low 1 | S. cerevisiae deletion strains, locus YNL298W, strain CLA4, active compounds read low 1.01 | S. cerevisiae deletion strains, locus YNL307C, strain MCK1, active compounds read low 1.03 | S. cerevisiae deletion strains, locus YNL322C, strain KRE1 (second series), active compounds read low 1.04 | S. cerevisiae deletion strains, locus YNL322C, strain KRE1, active compounds read low 1 | S. cerevisiae deletion strains, locus YNR049C, strain mso1, active compounds read low 1.03 | S. cerevisiae deletion strains, locus YNR052C, strain pop2, active compounds read low 1.01 | S. cerevisiae deletion strains, locus YOL006C, strain TOP1, active compounds read low 1.06 | S. cerevisiae deletion strains, locus YOL012C, strain htz1 0.808 | S. cerevisiae deletion strains, locus YOL147C, strain pex11, active compounds read low 1.02 | S. cerevisiae deletion strains, locus YOR001W, strain rrp6, active compounds read low 1.02 | S. cerevisiae deletion strains, locus YOR061W, strain CKA2, active compounds read low 1.01 | S. cerevisiae deletion strains, locus YOR069W, strain VPS5, active compounds read low 1.01 | S. cerevisiae deletion strains, locus YOR070C, strain gyp1, active compounds read low 1.04 | S. cerevisiae deletion strains, locus YOR080W, strain dia2, active compounds read low 1.03 | S. cerevisiae deletion strains, locus YOR083W, strain WHI5, active compounds read low 0.97 | S. cerevisiae deletion strains, locus YOR106W, strain vam3, active compounds read low 1.05 | S. cerevisiae deletion strains, locus YOR136W, strain idh2, active compounds read low 1.03 | S. cerevisiae deletion strains, locus YOR144C, strain elg1, active compounds read low 1.01 | S. cerevisiae deletion strains, locus YOR184W, strain ser1, active compounds read low 1.02 | S. cerevisiae deletion strains, locus YOR231W, strain MKK1, active compounds read low 1.03 | S. cerevisiae deletion strains, locus YOR265W, strain rbl2, active compounds read low 1.01 | S. cerevisiae deletion strains, locus YOR270C, strain vph1, active compounds read low 1.14 | S. cerevisiae deletion strains, locus YOR290C, strain snf2, active compounds read low 1.04 | S. cerevisiae deletion strains, locus YOR316C, strain cot1, active compounds read low 1.01 | S. cerevisiae deletion strains, locus YPL051W, strain arl3, active compounds read low 1.04 | S. cerevisiae deletion strains, locus YPL055C, strain LGE1, active compounds read low 1.01 | S. cerevisiae deletion strains, locus YPL078C, strain atp4, active compounds read low 1.04 | S. cerevisiae deletion strains, locus YPL106C, strain sse1, active compounds read low 1.03 | S. cerevisiae deletion strains, locus YPL240C, strain hsp82, active compounds read low 1.04 | S. cerevisiae deletion strains, locus YPL241C, strain CIN2, active compounds read low 1 | S. cerevisiae deletion strains, locus YPL256C, strain CLN2, active compounds read low 1.01 | S. cerevisiae deletion strains, locus YPR119W, strain clb2, active compounds read low 1.02 | S. cerevisiae deletion strains, locus YPR141C, strain kar3, active compounds read low 1.01 | S. cerevisiae deletion strains, locus YPR163C, strain tif3, active compounds read low 1.01 | S. cerevisiae deletion strains, locus YPR167C, strain met16, active compounds read low 1.01 | S. cerevisiae deletion strains, strain wtn01, active compounds read low 1.03 | S. cerevisiae strains, strain wild type, active compounds read low 0.979
